Assay outcomes as filed in PubChem.
A1 inh: inhibitors of A1 | MEF A1-2A-BIM cells, caspase-Glo luminescence, 3 h; percent of clofoctol signal, DMSO as zero | 0.51% of 21,000 active | caspase activation, % (no concentration beside the values) | AID 2241;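 active = most replicate scores above 10, or exactly half above 10 with mean activity above 10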;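 note: effector caspase 3 and 7 activity cleaving a DEVD luciferin substrate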
* marks the source's active call; other numbers are inactive results. The sample as a whole holds a higher share of hits than the screen did.

SMILES	A1 inh
CC(C)CCNc1cc(C(C)C)c(C#N)c2nc3ccccc3n12	-1
C=CCNC(=S)C(=O)Nc1ccccc1	-6
Cc1cc(C)c(-n2c(SCC(=O)Nc3ccccc3Cl)n[nH]c2=O)c(C)c1	0
O=C(Nc1ccc(S(=O)(=O)N2CCCC2)cc1)c1ccc(COc2ccc3c(c2)CCC3)cc1	0
CCC(CC)NC(=O)C(C)Oc1ccccc1 (stereo not given)	1
Cc1cc(C)c(C#N)c(Sc2ncnc3c2nnn3Cc2ccccc2)n1	9.8*
CN(C)c1nc(Cl)nc(N(C#N)CN2C(=O)c3ccccc3C2=O)n1	0
CCOC(=O)N1CCC(n2c(SCc3ccc(F)cc3Cl)nc3ccsc3c2=O)CC1	1
COc1ccc(OC)c(CCN=C2NS(=O)(=O)C(c3ccc(C)cc3)=C2C)c1	1
CCc1ccc(OCCCn2cc(/C=C3/C(=N)N4C=CSC4=NC3=O)c3ccccc32)cc1	0
COc1ccc(-n2cc(-c3ccccc3)c3c(N4CCCCC4)ncnc32)cc1	-1
O=C(NCC1CCCO1)c1ccc(Cn2c(=S)[nH]c3ccccc3c2=O)cc1 (stereo not given)	1
CCCNC(=O)c1[nH]c2ccccc2c1Sc1ccc(Cl)cc1	1
Cc1cc(C)cc(NC(=O)Cn2c(=O)c3cccn3c3ccccc32)c1	56*
CC(CNC(=O)c1cc2oc3ccccc3c2n1C)c1ccccc1 (stereo not given)	-1
CCCC(=O)N1CCc2cc(OC)c(OC)cc2C1COc1ccc(OC)cc1 (stereo not given)	0
CC(=O)Nc1cc(C(=O)NCCN(C)C)ccc1Sc1ccc(Cl)cc1	0
Nc1cccc(-c2cc3c(Oc4cccc(O)c4)ncnc3[nH]2)c1	23*
O=c1cc(N2CCOCC2)oc2c(-c3ccccc3)cccc12	11*
COc1ccc2[nH]c3c(=O)n(CC(=O)N4CCN(c5ccc(F)cc5)CC4)c(=S)[nH]c3c2c1	4
CCOC(=O)Cn1cc(/C=C2\C(=O)NC(=O)N(c3ccc(F)cc3)C2=O)c2ccccc21	0
Cc1ccc(S(=O)(=O)N[C@@H](Cc2ccccc2)C(=O)CCl)cc1	16*
CCSc1nnc(NC(=O)CCC(=O)OC2CCC(C)C(C)C2)s1 (stereo not given)	0
COc1ccc(C(=O)OCC(=O)n2c(C)c(C)c3ccccc32)cc1	-1
Cc1cc(C)c(C#N)c(SCSCc2ccccc2)n1	-1
SMILES	A1 inh
C[C@H]1CC[C@@H]2[C@@H](C(=O)c3c(O)c([C@]4(O)CC[C@@H](O)[C@H]5O[C@H]54)cn(O)c3=O)[C@@H](C)C=C[C@H]2C1	46*
O=C(/C=C/Oc1ccc(Cl)cc1)c1ccc(Br)cc1	11*
Cc1[nH]c2ccccc2c1Sc1ccccc1	11*
CC1CC(=O)c2c(ccc3c2C(=O)c2c(O[C@@H]4O[C@@H](C)[C@H](O)[C@@H](O)[C@H]4O)cccc2C3=O)C1 (stereo not given in full)	1
O=C(O)C1CCC(Cn2c(SCc3ccccc3Cl)nc3ccsc3c2=O)CC1 (stereo not given)	1
CCC(C)[C@H]1C(=O)O[C@H](C(C)C)C(=O)N(C)[C@@H](C(C)C)C(=O)O[C@H](C(C)C)C(=O)N(C)[C@@H](C(C)C)C(=O)O[C@H](CC(C)C)C(=O)N1C (stereo not given in full)	45*
Cc1cccn2c(=O)c3cc(C(=O)NCCN4CCOCC4)c(=N)n(C(C)C)c3nc12	0
Cc1ccc(Sc2c(C)c3cc4c(cc3[nH]c2=O)OCO4)cc1	0
COc1cc(NC(=O)c2ccc(CSC3CCCCC3)cc2)cc(OC)c1OC	2
C[C@H](CO)N1C[C@H](C)[C@H](CN(C)C(=O)Nc2ccc(C(F)(F)F)cc2)Oc2ccc(NS(=O)(=O)c3cccs3)cc2C1=O	12*
O=c1cc(N2CCOCC2)oc2c1ccc1ccccc12	2
COc1cccc2c1C(=O)c1c(O)c3c(c(O)c1C2=O)C[C@@](O)(C(C)=O)C[C@@H]3O[C@H]1C[C@H](N)[C@H](O)[C@H](C)O1	15*
O=C(/C=C/c1ccco1)N1CCN(C(c2ccccc2)c2ccccc2)CC1	0
CC1=C(c2ccc(C)cc2)S(=O)(=O)NC1=NC(C)C12CC3CC(CC(C3)C1)C2 (stereo not given)	0
Cc1cc(C)c(C#N)c(SCc2ccccc2)n1	0
COc1ccc(NC(=O)C2C=C3C=CC(=O)C=C3OC2=Nc2ccc(C(=O)O)cc2)cc1 (stereo not given)	-2
O=C(Nc1cc(-c2ccc(Cl)cc2)nn1-c1ccc(F)cc1)C1CCC1	0
CC(=O)Nc1ccc(OS(=O)Nc2nnc(C)c3ccccc23)cc1 (stereo not given)	1
C=C(C)c1cccc(C(C)(C)NC(=O)NC23CC4CC(CC(C4)C2)C3)c1	0
CCc1ccc(N=Cc2c(O)n(-c3ccccc3)c(=O)c3ccccc23)cc1	41*
O=C(COn1c(=O)n(COC(=O)c2ccccc2)c2ccccc21)c1ccccc1	0
C[C@H]1CN([C@@H](C)CO)C(=O)c2cc(NS(=O)(=O)c3cccs3)ccc2O[C@H]1CN(C)C(=O)Nc1ccccc1	0
CCCNC(=O)c1cc2c(s1)CS(=O)(=O)C2	1
O=C(CSc1nc2c(sc3ccccc32)c(=O)n1CC1CCCO1)c1ccccc1 (stereo not given)	-1
O=C1OCCN/C1=C\C(=O)c1ccccc1	0
SMILES	A1 inh
COc1ccc(-c2nnc(Nc3cccc(C(F)(F)F)c3)c3ccccc23)cc1	0
CCc1ccc(/C=N/N2CCN(Cc3ccccc3)CC2)cc1	-1
CCOC(=O)N1CCN(C(=O)c2cccn3c(=O)c4cc5ccccc5cc4nc23)CC1	-1
CCCCC1CCC(C(=O)Nc2c3c(nn2-c2ccc(F)cc2)CS(=O)(=O)C3)CC1 (stereo not given)	15*
Cc1sc(-n2cccc2)c(C#N)c1C	0
O=C(NCc1ccsc1)c1ccc2c(c1)OCCCO2	-1
CSC(SC)=C(C#N)C(=O)c1cccc(C(F)(F)F)c1	48*
O=C(Nc1ccccc1)C1CCN(S(=O)(=O)c2ccccc2)CC1	1
N#CC(C(=O)c1cccc(C(F)(F)F)c1)=C1SCCCCS1	0
CN1CCc2c(-c3cccs3)nc(OCc3ccccc3Br)c(C#N)c2C1	1
CC(C)c1ccc(NC(=O)c2cc(F)cc3c2OCOC3)cc1	-1
CN(C(=O)Cn1nc(C(F)(F)F)c2c1CCCC2)c1ccccc1	2
C=CCSc1ncnc2c1sc1nc(N3CCOCC3)c3c(c12)CCCC3	-1
CCS(=O)(=O)CCSc1nc(-c2ccccc2)cc(-c2ccccc2)c1C#N	-1
CCOC(=O)c1ccc(N2C(=O)C(C)C(Cc3cc(C)cc(C)c3)C2=O)cc1 (stereo not given)	0
Cc1noc(C)c1NC(=O)Nc1ccc2c(c1)C(=O)N([C@H](C)CO)C[C@H](C)[C@@H](CN(C)C)O2	0
COc1ccc2[nH]c3c(=O)n(Cc4ccc(C(=O)NCCc5ccc(C)cc5)cc4)c(=S)[nH]c3c2c1	112*
COc1ccc(Cn2nnc3c(=O)[nH]c(C4CCCN(S(=O)(=O)c5ccccc5)C4)nc32)cc1 (stereo not given)	1
CCC(Sc1nc2cc3c(cc2c(=O)n1Cc1ccco1)OCO3)C(=O)Nc1ccccc1OC (stereo not given)	-1
CC(Cc1ccccc1)NC(=O)CC(c1ccccc1)c1cc(Br)ccc1O (stereo not given)	2
